Where “and” joins values, the source holds several entries; their conditions need not be identical. Equal values may be shown once. Results filed as inconclusive are left out. Calls of active or inactive are those of the source. Unless noted, the call rests on the fitted dose curve; in most records, active means well fitted curve in the direction sought with a large enough effect; inconclusive means small, poorly fitted or top-dose-only effect, or another doubt; inactive means no such curve, though single readings can be large; an effect the other way counts as inactive or inconclusive.
How the values were obtained:
[1] = Cell Viability - N2a (AID 540); conditions: N2a mouse neuroblastoma cell viability; at 92.2 µM (top of the series);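 further: plate controls were DMSO alone for no effect and tamoxifen control for full effect; nearly all actives have a fitted effect of over 45% in size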
Method in brief: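 Mouse neuroblastoma N2a cells, 1500/well, exposed to compounds 40 h at 37 °C in complete medium. Viability measured as cellular ATP by CellTiter-Glo luminescence; AC50 from Hill fits of concentration-response.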

[2] = Cell Viability - Renal Proximal Tubule (AID 545);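 further: 0% = DMSO only and -100% = 100 µM tamoxifen; nearly all actives have a fitted effect of over 40% in size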
Method in brief: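 Rat kidney proximal tubule cells, freshly isolated; 1000 cells/well, 5 hr settle, compound 40 hr 37 °C. CellTiter-Glo 20 min RT, luminescence read. AC50 by standard Hill fit.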

[3] = Cellular Toxicity (caspase-3) Mesangial (AID 660);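 further: combined caspase 3 and 7 activity read by Caspase-Glo luminescence; cells exposed to compound for 16 h before the caspase read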
Method in brief: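 Human renal glomerular mesangial cells, 1000/well, 5 h at 37 C before 16 h compound treatment. Caspase-Glo 3/7 luminescence after 20 min; normalized to DMSO and 100 uM tamoxifen, AC50 from Hill fit.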

[4] = Cell Viability - LYMP2-026 (AID 989); further: on the % scale 0 is the no-effect control and ±100 the full control effect; nearly all actives have a fitted effect of over 50% in size
Method in brief: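 Human lymphoblastoid LYMP2-026 cells, 2500/well, exposed to compound 24 h at 37 C in complete medium. Viability as intracellular ATP by CellTiter-Glo luminescence; AC50 from Hill fits of qHTS concentration-response.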

[5] = Cell Viability - LYMP1-002 - Assay at 24 hr (AID 993); further: on the % scale 0 is the no-effect control and ±100 the full control effect
Method in brief: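 Human lymphoblastoid LYMP1-002 cells (2500/well) treated 24 h at 37 °C; viability as intracellular ATP by CellTiter-Glo luminescence. Tetraoctylammonium bromide as positive control; AC50 from Hill-equation fits of qHTS concentration-response.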

[6] = qHTS Assay for Identification of Small Molecule Inducers of Hypoxia Response (AID 2120; active means well fitted curve in the direction sought with a large enough effect in the signal ratio, with a control signal flat, not every such curve was filed as active; the % refers to the signal ratio; further: 0% is about no effect)
Method in brief: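 HRE-bla ME-180 cells in Opti-MEM with 0.5% dialyzed FBS, pre-plated 4-5 h, then compound titration for 17 h at 37 degrees Celsius. CCF4 loaded 2.5 h at room temperature; 460/530 nm ratio gave %Activity and AC50 for induction.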

[7] = biological target: Peroxisome proliferator-activated receptor gamma (Homo sapiens) (UniProt P37231); test: qHTS assay for small molecule agonists of peroxisome proliferator-activated receptor gamma signaling (AID 588536; active means well fitted curve in the direction sought with a large enough effect in the signal ratio, with a control signal flat, not every such curve was filed as active; the % refers to the signal ratio;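 further: 0% = DMSO basal wells and 100% = rosiglitazone at 2 µM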)
Method in brief: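 GeneBLAzer PPAR-gamma-UAS-bla HEK293 cells in 1% charcoal/dextran-treated FBS medium were treated 16 h at 37 C with compounds. Beta-lactamase activity was read by CCF4 ratio (460/530 nm). Response was normalized to 2 uM rosiglitazone (100%) and DMSO, then Hill-fitted for EC50 and efficacy.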

[8] = biological target: Thyroid hormone receptor beta (Homo sapiens) (UniProt P10828); test: qHTS assay for small molecule agonists of thyroid hormone receptor beta signaling (AID 588545; calls by dose curve;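 further: 0% = DMSO only and 100% = 10 nM T3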)
Method in brief: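 Beta-lactamase reporter activity under TR response element control is measured in HEK 293 cells after 18 hrs compound exposure. Signal is ratiometric CCF4 fluorescence, 460/530 nm.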

[9] = biological target: Thyroid hormone receptor beta (Homo sapiens) (UniProt P10828); test: qHTS assay for small molecule antagonists of thyroid hormone receptor beta signaling (AID 588547; active means well fitted inhibition curve with a large enough effect in the signal ratio, with a control signal flat, not every such curve was filed as active; the % refers to the signal ratio;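 further: cells stimulated with 0.4 nM T3 agonist during compound exposure; on the % scale 0 is the no-effect control and ±100 the full control effect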); conditions: TR-UAS-bla HEK293, beta-lactamase ratio, antagonist mode, 18 h
Method in brief: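 Inhibition of T3-driven (0.4nM final) beta-lactamase reporter activity was measured over 0.59 nM to 92 uM compound after 18 h at 37 C. The cells were GripTite HEK293 TR-UAS-bla in charcoal/dextran-stripped serum, with CCF4 ratio read-out and IC50 from Hill fits.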

[10] = qHTS assay for small molecule disruptors of the mitochondrial membrane potential - 1 hr assay (AID 651754; calls by dose curve; further: nearly all actives have a fitted effect of over 35% in size; further: potency means the concentration at half of the fitted maximal effect)
Method in brief: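 HepG2 cells, attached overnight, were exposed to compound for 1 hr at 37C, then stained 30 min with a potentiometric dye. Ratio of red aggregate (590nm) to green monomer (535nm) fluorescence reports membrane potential; collapse shifts signal toward green.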

[11] = biological target: Tumor necrosis factor (Homo sapiens) (UniProt P01375); test: qHTS assay to identify small molecules that stimulate Tumor Necrosis Factor-alpha (TNF-alpha) secretion (AID 651757; active means well fitted curve in the direction sought with a large enough effect in the signal ratio; the % refers to the signal ratio; further: 0% is about no effect)
Method in brief: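 THP-1 cells (3000/well) exposed to compounds 17 hrs at 37 C. Secreted TNF-alpha detected by HTRF with cryptate- and XL665-labeled anti-TNF-alpha antibodies after 3 hr at room temperature.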

[12] = qHTS assay for small molecule agonists of the antioxidant response element (ARE) signaling pathway measured by Nrf2-dependant transcriptional activity (AID 720636; active means well fitted curve in the direction sought with a large enough effect in the repeat runs; an effect the other way counts as inactive or inconclusive; further: % of control where 0% means no effect)
Method in brief: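 ARE-luc HepG2 cells carrying an Nrf2-responsive luciferase reporter were plated in medium with 1% dialyzed FBS, left 6 hr at 37 C to attach, then exposed to compound for 16 hr. Luciferase luminescence was read after ONE-Glo addition.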

[13] = qHTS for differential inhibitors of proliferation of Plasmodium falciparum line W2 (AID 1883); conditions: Potency: Plasmodium falciparum W2 proliferation inhibition;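 further: potency means the concentration at half of the fitted maximal effect; parasites grown with compound for 72 h before lysis and staining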
[14] = Cell Viability - NIH 3T3 (AID 541); conditions: NIH 3T3 cell viability, qHTS; at 92.2 µM (top of the series);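 further: plate controls were DMSO alone for no effect and tamoxifen positive control for full effect; nearly all actives have a fitted effect of over 25% in size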
Method in brief: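 Mouse NIH 3T3 fibroblasts, 1000 cells/well, rested 5 hr at 37 °C, then exposed to compound for 40 hr at 37 °C in complete medium. Viability read as intracellular ATP by CellTiter-Glo luminescence; AC50 from Hill-equation fits of concentration-response data.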

[15] = Cellular Toxicity (caspase-3) Jurkat (AID 655);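 further: cells exposed to compound for 16 h at 37 °C before reading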
Method in brief: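 Luminescent caspase-3/7 readout (aminoluciferin substrate cleavage) in human T-cell leukemia Jurkat cells after 16 hr compound exposure. Concentration-response normalized to DMSO and 100 uM tamoxifen; AC50 by standard Hill equation.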

[16] = Cell Viability - LYMP2-001 (AID 921);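 further: 0% = DMSO only and full inhibition = tetraoctylammonium bromide control wells; nearly all actives have a fitted effect of over 70% in size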
Method in brief: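 CellTiter-Glo luminescence (intracellular ATP) after 24 hr compound exposure at 37 C, 2500 lymphoblastoid cells/well in complete medium. AC50 fitted with standard Hill equation; tetraoctylammonium bromide positive control.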

[17] = Cell Viability - LYMP2-007 (AID 979);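 further: cells exposed to compound for 24 h before reading; 0% = DMSO only and the negative end = 92 µM tetraoctylammonium bromide; nearly all actives have a fitted effect of over 60% in size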
Method in brief: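 Human lymphoblastoid LYMP2-007 cells (2500/well) preincubated 5 h at 37 C, then treated 24 h at 37 C in complete medium. Viability by CellTiter-Glo ATP luminescence after 30 min at room temperature; AC50 from Hill fits.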

[18] = biological target: Glucocorticoid receptor (Homo sapiens) (UniProt P04150); test: qHTS assay for small molecule antagonists of glucocorticoid receptor signaling (AID 588533; active means well fitted inhibition curve with a large enough effect in the signal ratio, with a control signal flat, not every such curve was filed as active; the % refers to the signal ratio;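 further: cells stimulated with 2 nM dexamethasone as agonist; on the % scale 0 is the no-effect control and ±100 the full control effect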)
Method in brief: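 Antagonist-mode qHTS: compound titrations added to GRE-bla HeLa cells, then dexamethasone 2 nM final; 18 h, 37 C. CCF4 FRET fluorescence normalized to dexamethasone and DMSO; IC50 from Hill fit.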

[19] = qHTS assay for small molecule antagonists of retinoid X receptor alpha signaling (AID 588546; active means well fitted inhibition curve with a large enough effect in the signal ratio, with a control signal flat, not every such curve was filed as active; the % refers to the signal ratio;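 further: cells stimulated with 9-cis-retinoic acid as agonist; on the % scale 0 is the no-effect control and ±100 the full control effect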); conditions: HEK293T RXRa-UAS-bla, beta-lactamase ratio, antagonist mode; measured here: W530 green channel, cytotoxicity proxy
Method in brief: (§1)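 Beta-lactamase reporter inhibition, read as CCF4 fluorescence ratio (ex 405, em 460/530 nm) after 2 h at RT. HEK293T UAS-bla cells, 2500/well, were stimulated with 9-cis-RA at 500 or 100 nM final alongside test compound for 18 h at 37 C.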

[20] = biological target: Retinoic acid receptor RXR-alpha (Homo sapiens) (UniProt P19793); test: as above; conditions: HEK293T RXRa-UAS-bla, beta-lactamase ratio, antagonist mode
Method in brief: as §1

Thyroid hormone receptor beta (Homo sapiens), sequence (P10828 whole entry, looked up): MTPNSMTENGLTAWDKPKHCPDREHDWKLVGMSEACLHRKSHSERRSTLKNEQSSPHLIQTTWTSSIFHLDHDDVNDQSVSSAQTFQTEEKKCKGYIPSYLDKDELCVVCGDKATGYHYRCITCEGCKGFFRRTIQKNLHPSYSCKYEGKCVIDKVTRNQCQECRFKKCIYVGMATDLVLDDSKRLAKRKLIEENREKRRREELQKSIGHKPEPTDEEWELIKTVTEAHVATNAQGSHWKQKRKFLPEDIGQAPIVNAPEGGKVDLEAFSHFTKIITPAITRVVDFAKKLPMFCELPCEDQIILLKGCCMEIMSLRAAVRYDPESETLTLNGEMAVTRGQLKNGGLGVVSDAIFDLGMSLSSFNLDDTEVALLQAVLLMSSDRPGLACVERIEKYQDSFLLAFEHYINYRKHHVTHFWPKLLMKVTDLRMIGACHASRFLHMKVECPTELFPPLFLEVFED
Peroxisome proliferator-activated receptor gamma (Homo sapiens), sequence (P37231 whole entry, looked up): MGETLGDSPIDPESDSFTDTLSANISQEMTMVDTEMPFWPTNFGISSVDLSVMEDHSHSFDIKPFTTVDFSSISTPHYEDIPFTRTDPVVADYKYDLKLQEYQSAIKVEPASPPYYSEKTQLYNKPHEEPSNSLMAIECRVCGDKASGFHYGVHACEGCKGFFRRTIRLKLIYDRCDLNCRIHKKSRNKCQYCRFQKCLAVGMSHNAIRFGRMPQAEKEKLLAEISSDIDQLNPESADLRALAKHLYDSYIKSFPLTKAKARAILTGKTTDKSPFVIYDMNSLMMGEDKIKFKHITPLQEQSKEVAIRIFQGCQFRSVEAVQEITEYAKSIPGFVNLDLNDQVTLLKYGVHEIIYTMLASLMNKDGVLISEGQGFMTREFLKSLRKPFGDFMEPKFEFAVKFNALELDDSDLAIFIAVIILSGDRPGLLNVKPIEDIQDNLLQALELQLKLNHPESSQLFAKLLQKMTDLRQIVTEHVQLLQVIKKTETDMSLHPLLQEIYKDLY
Glucocorticoid receptor (Homo sapiens), sequence (P04150 whole entry, looked up): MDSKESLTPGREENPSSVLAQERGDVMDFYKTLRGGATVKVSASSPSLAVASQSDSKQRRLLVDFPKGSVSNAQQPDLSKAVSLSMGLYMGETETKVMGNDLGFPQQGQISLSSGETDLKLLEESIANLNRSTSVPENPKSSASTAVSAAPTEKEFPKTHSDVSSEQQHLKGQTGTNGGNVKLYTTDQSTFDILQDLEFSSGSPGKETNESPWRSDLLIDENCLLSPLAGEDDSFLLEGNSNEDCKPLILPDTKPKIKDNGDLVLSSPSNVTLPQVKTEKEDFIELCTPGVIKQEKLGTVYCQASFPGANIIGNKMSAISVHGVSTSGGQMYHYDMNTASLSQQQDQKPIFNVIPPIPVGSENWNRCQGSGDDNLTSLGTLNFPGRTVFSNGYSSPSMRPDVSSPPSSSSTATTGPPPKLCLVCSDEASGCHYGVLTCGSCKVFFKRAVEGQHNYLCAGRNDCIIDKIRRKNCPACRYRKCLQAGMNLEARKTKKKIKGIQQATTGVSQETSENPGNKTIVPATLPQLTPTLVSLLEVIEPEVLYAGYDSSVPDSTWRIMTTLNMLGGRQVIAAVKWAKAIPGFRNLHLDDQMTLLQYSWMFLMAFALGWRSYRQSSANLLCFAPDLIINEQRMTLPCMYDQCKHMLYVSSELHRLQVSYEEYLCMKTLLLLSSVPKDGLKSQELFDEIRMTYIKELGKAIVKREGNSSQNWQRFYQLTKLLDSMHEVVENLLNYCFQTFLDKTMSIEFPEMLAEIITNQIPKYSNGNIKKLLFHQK
Tumor necrosis factor (Homo sapiens), sequence (P01375 whole entry, looked up): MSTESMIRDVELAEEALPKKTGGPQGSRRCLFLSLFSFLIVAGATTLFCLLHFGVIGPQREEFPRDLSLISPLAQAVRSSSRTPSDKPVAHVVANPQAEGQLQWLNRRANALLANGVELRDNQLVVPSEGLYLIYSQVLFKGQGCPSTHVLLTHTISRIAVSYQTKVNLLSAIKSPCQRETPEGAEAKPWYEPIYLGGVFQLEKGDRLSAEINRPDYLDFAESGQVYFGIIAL
Retinoic acid receptor RXR-alpha (Homo sapiens), sequence (P19793 whole entry, looked up): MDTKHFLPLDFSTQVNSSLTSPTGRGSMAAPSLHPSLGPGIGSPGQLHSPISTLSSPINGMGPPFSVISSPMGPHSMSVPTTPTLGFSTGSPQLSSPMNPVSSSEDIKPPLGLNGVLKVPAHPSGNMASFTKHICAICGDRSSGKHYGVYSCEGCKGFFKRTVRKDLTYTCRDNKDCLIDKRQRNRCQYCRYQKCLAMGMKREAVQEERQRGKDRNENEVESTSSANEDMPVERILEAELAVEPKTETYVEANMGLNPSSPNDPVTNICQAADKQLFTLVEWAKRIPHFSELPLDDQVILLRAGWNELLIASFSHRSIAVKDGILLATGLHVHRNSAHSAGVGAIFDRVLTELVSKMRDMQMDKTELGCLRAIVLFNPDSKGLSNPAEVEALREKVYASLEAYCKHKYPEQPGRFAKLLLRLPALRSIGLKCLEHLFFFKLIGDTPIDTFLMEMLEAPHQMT

COC1=CC(=O)OC(CCc2ccc3c(c2)OCO3)C1 (stereo unspecified)
inactive: activity change, negative = cytotoxicity [1] -20.1% | outcome [2] | outcome [3] | outcome [4] | outcome [5] | outcome [6] | outcome [7] | Potency [8] | activity change % (negative = inhibition) [9] -2% | Potency [10] | outcome [11] | Potency [12]

COc1cc([C@@H]2c3cc4c(cc3[C@H](O)C3COC(=O)[C@@H]32)OCO4)cc(OC)c1OC (stereo partly specified)
active: Potency [13] 11.2 µM

c1ccc(Nc2ccc3ccccc3c2)cc1
inactive: activity change, negative = cytotoxicity [14] -27% | outcome [15] | outcome [16] | outcome [17] | outcome [4] | outcome [5] | outcome [6] | Potency [18] | outcome [7] | Potency [8] | max response [20] 4.38% and -18.9% | activity change % (negative = inhibition) [9] -6.28%
-7.73% and -2.18%: max response [19]
active: Potency [10] 37.6 µM

CC(=O)/C=C/c1ccccc1
inactive: activity change, negative = cytotoxicity [1] -5.72% | outcome [2] | outcome [15] | outcome [3] | outcome [16] | outcome [17] | outcome [4] | outcome [5] | outcome [6] | Potency [18] | outcome [7] | max response [20] 11.5% | Potency [10] | outcome [11] | Potency [12]
-5.45%: max response [19]
active: activity change, negative = cytotoxicity [14] -123%

Nc1nc2ccc(Cl)cc2c2nc(-c3ccco3)nn12
active: Potency [13] 11.2 µM

c1ccc2c(c1)-c1cccc3cccc-2c13
inactive: activity change, negative = cytotoxicity [1] -25.7% | activity change, negative = cytotoxicity [14] -24% | outcome [2] | outcome [15] | outcome [3] | outcome [16] | outcome [17] | outcome [4] | outcome [5] | Potency [8] | max response [20] -2.14% | activity change % (negative = inhibition) [9] 3.57% | outcome [11] | Potency [12]
-3.55%: max response [19]

CCCCCCCCCC[Si](C)(C)CCC(=O)NC(Cc1ccc(C)cc1)c1ccccc1 (stereo unspecified)
active: Potency [13] 3.16 µM

Reference: PubChem BioAssay (NCATS)
